The source of these data is the supplement of paper PMC10681739.
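Also: Full-length recombinant human RUNX1 bound to double-stranded 36-bp genomic probes on a high-density microarray, scored as Alexa488 fluorescence per spot via anti-RUNX1 antibody, median of four replicate spots.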

Sequence of RUNX1 (Q01196 whole entry): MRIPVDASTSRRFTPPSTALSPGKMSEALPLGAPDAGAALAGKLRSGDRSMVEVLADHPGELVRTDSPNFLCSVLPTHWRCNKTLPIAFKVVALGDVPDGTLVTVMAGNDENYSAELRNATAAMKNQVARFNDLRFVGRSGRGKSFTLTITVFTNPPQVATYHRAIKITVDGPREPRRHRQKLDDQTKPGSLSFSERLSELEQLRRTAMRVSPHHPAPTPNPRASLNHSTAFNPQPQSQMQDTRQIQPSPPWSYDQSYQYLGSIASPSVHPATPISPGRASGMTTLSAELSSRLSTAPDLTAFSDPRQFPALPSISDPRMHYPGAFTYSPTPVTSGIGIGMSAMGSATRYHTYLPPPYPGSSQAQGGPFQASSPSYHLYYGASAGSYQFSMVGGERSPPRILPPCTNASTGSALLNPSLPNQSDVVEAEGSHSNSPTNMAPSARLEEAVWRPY

This assay has as its target RUNX1 (UniProt Q01196). The experiment in a line: RUNX1 binding intensity (PBM fluorescence), RUNX1 alone (arbitrary fluorescence units); higher = stronger binding. The settings on record: RUNX1 concentration 2 nM; ETS1 concentration 0 nM. Here is the method: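 Cooperative gcPBM on 36-bp genomic probes with neighbouring ETS1 and RUNX1 sites. Recombinant human RUNX1 (2 nM) was incubated alone or with ETS1 (25 nM) and detected with anti-RUNX1 antibody plus Alexa488 secondary. Values are medians over 4 replicate spots; the RUNX1+ETS1 data were normalised to the RUNX1-only data. The probes sit in constant array flanks that are not printed.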
CCGGGAAACACGGGAGAGCGACCGAAACCGCAATCA: the RUNX1 binding intensity was 3650.

Sequence GCCCCTTTTTCCTGGGATGAGCGGTTAGCGGAGGGG displayed an RUNX1 binding intensity of 1090.

On to GTGCCTTTTCATGTGGGATGTGGCTTCAAGGAGACC, for which the RUNX1 binding intensity amounted to 911.

In the case of ACAGACAGCATCCTGAGCTCGTGGTTAGAACACCCT, the RUNX1 binding intensity is 841.

For the sequence CTGGGCGTGGGCTTCCTGCGGCTGAGTGGCAGCTTC, the RUNX1 binding intensity is 740.

In turn, ACCACACTTCCCAGGAGTCTCTGCGGCCGCGCGGAG had an RUNX1 binding intensity of 938.

Take AGTTTTCCGTCGGGCTCCCAGTGACGCCGCAGAGGT: the RUNX1 binding intensity worked out at 764.

As for GACAGTTTTCCGGCCTAGTTTGCGGCTGCTCCTGCC, the RUNX1 binding intensity stood at 830.

Take GAGTTCTCCGCTTCCTTGCGGCCGGCGGGATTAGCC: the RUNX1 binding intensity came to 907.

In the case of ATGTCAGGAAGAGGCTCAGGGCTGTGGTTTCTCTGT, the RUNX1 binding intensity came to 979.

Turning to GCAGGACTTCCTGTGTTGTGCTAACCTCAAATTACA, the RUNX1 binding intensity was found to be 859.

TTTCTTCTGATCTTCCTCCCCGCACGTCTGCACAGG came in with an RUNX1 binding intensity of 1220.

Sequence CTCCCGGACGCTAACGTCTGGCAAACCACATTGCCC returned an RUNX1 binding intensity of 993.

Sequence GTCCCCTGAATTTTCCTGTGGTTCTTATCACCAGGT returned an RUNX1 binding intensity of 1180.

TTTGTTGTTCCGGGTGCGAGGCGGCCGCAGCTTCCA had an RUNX1 binding intensity of 1090.

In turn, GGGATCCTTCCGCTCCGGGTTAACCCCGACCGCGCC yielded an RUNX1 binding intensity of 795.

The sequence GTTGAAATTGAGCTTCCGTTGGTGGTTAACCCTCTG came in with an RUNX1 binding intensity of 894.

Consider GAGTGCCGTTTCCCCCGCTCACCGCGGGCTAGGGAG, for which the RUNX1 binding intensity stood at 942.

On to GGCGGTGCACTCTGGGAAATGTGGTTTTCGCGGCGC, for which the RUNX1 binding intensity was 1090.

TTGTTCCACCCCCGCGGAAACCGCTGCTCGCTGGGC gave an RUNX1 binding intensity of 913.

Regarding GCTGCAAGGCGGAAGCAGCGCGGTCGGACGGGCATG, the RUNX1 binding intensity worked out at 721.

Consider CCATTTCCCCCATCACTTTGAATTGTGGTTCTTCTC, for which the RUNX1 binding intensity came out at 1590.

In turn, GCACGGCGGAATTTCAAATGGGGTTTTGTGGTTTCT came in with an RUNX1 binding intensity of 1220.

For AGAGGCAGTTCCGGGGTGGGAACCGCGCGGAGCTTT, the RUNX1 binding intensity stood at 687.

For the sequence GCTTAAGGAAGGGACAACTAGAGTGGGTTACTCTGC, the RUNX1 binding intensity was 863.

Turning to CTTAGGACTTCCCGTAGATGGTGGTCTGTGCTAAGG, the RUNX1 binding intensity worked out at 706.

In the case of GCCGCCGTTTCCTGATTGGTTGTGGGTGGCTACCTC, the RUNX1 binding intensity was found to be 834.

ACGAGAGTCTAGAGGAAACCAACCCGCAACTCACTG: the RUNX1 binding intensity came out at 892.

For TTACTTCCTGAGGGTGCACAGGCTGTGGTCGTCTAT, the RUNX1 binding intensity was determined as 760.

For GGGGGAAGCTTCCTGAGGTGAAATAGACCGCTGTGC, the RUNX1 binding intensity is 735.

CCACCTCCTCCGGACGCCGCCCGCAACTGAGCATGC came in with an RUNX1 binding intensity of 1030.

With AGTCGGAAGCCATCTGCCCCAACTTGCGGTCTTCAC, the RUNX1 binding intensity was determined as 1070.

The sequence ATGGTCCAGGAAGATAAGGGCTGAAAACCACCCACT had an RUNX1 binding intensity of 857.

The sequence TCGCCCACTTCCCCACCTCTCAAAAGACCACAGGCA displayed an RUNX1 binding intensity of 1560.

TTGATTGGAGCAGGATGTGGTCAGAACAGTATGCAG registered an RUNX1 binding intensity of 794.

The sequence AGGTTCGTGGCAGGAAAGTTTGTGGCAGCAAAGCCT registered an RUNX1 binding intensity of 1190.

The sequence TACAGCTTCCTTCACCCCACTTGTGGCCTGGGTTAC yielded an RUNX1 binding intensity of 814.

Sequence AGGAAACCACAAGTTATTCCCTGCAAAGGTCTTGAT registered an RUNX1 binding intensity of 3320.

Consider AGCCACGGACTTCCGCCTACAGGTCGCCGCAGGTCC, for which the RUNX1 binding intensity was found to be 756.

CCCTTCCTGTGAGGGAGGTTCCAGTTCCCACAGCGG had an RUNX1 binding intensity of 782.
